Test results as given in PubChem BioAssay AID777 (Sanford-Burnham Center for Chemical Genomics, 2007).
The whole screen tested about 96,000 compounds, of which about 19,000 (20%) were called active. These entries were drawn from the full list. A number with no mark means an inactive call.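 The calls were made as follows: active = blocking of liver enzyme CYP2C9 beyond about 50% at 5 µM (limit read from the data); inactive = the rest.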

Target: Cytochrome P450 2C9 (Homo sapiens) (UniProt P11712)
Assay: blockers of cytochrome P450 2C9 activity – biochemical, luminescence, ADME assay, primary screen (AID 777)
Details: CYP2C9 Supersomes, luciferin-H conversion, at 5 µM, stronger effect = higher value

Sequence of Cytochrome P450 2C9 (Homo sapiens) (P11712 whole entry, looked up): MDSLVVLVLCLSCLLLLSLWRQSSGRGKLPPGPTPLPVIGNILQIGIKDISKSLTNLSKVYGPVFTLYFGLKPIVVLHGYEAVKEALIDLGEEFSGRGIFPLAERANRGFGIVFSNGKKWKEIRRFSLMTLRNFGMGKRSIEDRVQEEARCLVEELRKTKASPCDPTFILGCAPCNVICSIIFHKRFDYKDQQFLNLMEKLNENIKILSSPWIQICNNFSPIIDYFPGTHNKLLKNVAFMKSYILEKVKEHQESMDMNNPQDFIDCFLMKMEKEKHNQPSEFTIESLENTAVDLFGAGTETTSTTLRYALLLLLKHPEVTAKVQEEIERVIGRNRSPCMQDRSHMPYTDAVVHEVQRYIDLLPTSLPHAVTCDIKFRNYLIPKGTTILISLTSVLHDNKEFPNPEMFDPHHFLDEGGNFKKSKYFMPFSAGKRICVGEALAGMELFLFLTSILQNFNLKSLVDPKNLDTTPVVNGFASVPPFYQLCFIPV

Row | SMILES | inhibition
1 | CN(Cc1ccccc1)c1nc2c(c(=O)[nH]c(=O)n2C)n1CCSc1nc2ccccc2[nH]1 | 67.2% (active)
2 | CCCSc1nc2c(c(=O)[nH]c(=O)n2C)n1CCc1ccccc1 | 14.6%
3 | O=C(Nc1ccc(Br)c2cccnc12)c1ccc(Cn2cc([N+](=O)[O-])cn2)o1 | -72.9%
4 | CCN(CC)c1ccc(C(=O)OCC(=O)c2ccco2)cc1 | -26.4%
5 | COc1ccc(CCn2c(=N)c(C(=O)NCc3ccco3)cc3c(=O)n4cccc(C)c4nc32)cc1 | 14.3%
6 | CCOC(=O)c1cc(C)sc1NC(=O)C1CCC1 | 42.3%
7 | COC(=O)Cn1c2ccc(C)cc2c2nc(C)sc21 | 22.4%
8 | COCCn1c(=S)[nH]c2cc(C(=O)NCCc3ccc(OC)c(OC)c3)ccc2c1=O | 55.7% (active)
9 | CCCCc1nc2c(=O)[nH]c3ccccc3c2o1 | -4.4%
10 | Cc1ccc2c(c1)-c1c(ssc1=S)C(C)(C)N2C(=O)CN1C(=O)c2ccccc2C1=O | 80.6% (active)
11 | Cc1cccc(N(CC(=O)N2CCOCC2)S(C)(=O)=O)c1 | 3.8%
12 | CCOC(=O)c1cc2sccc2n1Cc1ccc(C#N)cc1 | 96.7% (active)
13 | CCCOc1ccc(CN(CCO)CCO)cc1C(=O)OC | 10.6%
14 | COc1ccc(C(=O)Nc2ccc(F)cc2F)cc1 | 15.2%
15 | COc1cc(C(=O)NC(=S)NCc2ccco2)cc(OC)c1OC | 18.9%
16 | O=C(O)CCSc1nnc(-c2ccccc2)n1-c1ccccc1 | -14.5%
17 | C=C(C)COc1ccc(-c2n[nH]c(C)c2-c2ccccc2OC)c(O)c1 | 54.9% (active)
18 | N#Cc1c(NC(=O)CSc2nc3ccccc3c(=O)n2Cc2ccco2)sc2c1CCCC2 | 3.9%
19 | Cc1csc(OCC(=O)Nc2ccc(C)c(C)c2)n1 | 4.4%
20 | Cc1nc(C)c(C(=O)Nc2cccc(C)c2C)o1 | 1.2%
21 | CCCCOc1ccc(-c2ncc(C(=O)OCC)c(N)n2)cc1 | -19.4%
22 | CCSc1nc(-c2ccc(OC)cc2)cc(-c2ccc(OC)cc2)c1C#N | 75.3% (active)
23 | Cc1nc2nc(CSc3nc4ccccc4s3)cc(=O)n2[nH]1 | 60.1% (active)
24 | CCC(C)Sc1nc(C)nc2c1c(=O)n(C)c(=O)n2C (configuration not stated) | 8.4%
25 | N#CC1=C(SCc2ccc(C#N)cc2)N=C(N)C(c2nc(-c3ccccc3)cs2)C12CCCCC2 (configuration not stated) | 98.6% (active)

Row | SMILES | inhibition
26 | O=C(CSc1nnc(Cc2ccccc2)n1-c1ccccc1)N1CCOCC1 | 3.8%
27 | O=C(CSc1nc(-c2ccco2)cc(C(F)(F)F)n1)NCc1cccs1 | 7.6%
28 | Cc1cc(C)c(S(=O)(=O)N2C=CC(C(F)(F)F)=NCC2)c(C)c1 | 13.2%
29 | Cc1cccn2c(=O)c3cc(C(=O)N4COCC4(C)C)n(C)c3nc12 | -0.4%
30 | CCCNC(=O)c1c(N)n(-c2ccc(S(N)(=O)=O)cc2)c2nc3ccccc3nc12 | -2.9%
31 | Cc1cc(C)cc(OCc2nnc(SCC(=O)OC3CCCCC3)o2)c1 | -1.3%
32 | O=C(c1ccc2c(c1)OCO2)N1CCN(C(=O)c2ccco2)CC1 | 15.8%
33 | CN1CCN(C(=O)C2C3C=CC(C3)C2C(=O)O)CC1 (configuration not stated) | -9.2%
34 | Cc1cccc(NC(=O)c2ccccc2NC(=O)C(C)(C)C)n1 | 11.7%
35 | COc1cc(C(=O)Nc2oc(-c3ccccc3)c(-c3ccccc3)c2C#N)cc(OC)c1OC | 43.6%
36 | c1ccc(-n2nnnc2NC2CCCCCC2)cc1 | 24%
37 | O=C(NCc1ccccn1)c1cnc2sccn2c1=O | -4%
38 | CCOC(=O)N1CCN(C(=O)Cc2ccc(-n3c(=S)[nH]c4ccccc4c3=O)cc2)CC1 | 11.8%
39 | O=C(c1ccc(Cl)c(Cl)c1)N1CCCC1 | 7%
40 | CC(=O)c1ccc(Cc2ncc(C(F)(F)F)cc2Cl)s1 | -2.6%
41 | CC(Sc1nncn1C)C(=O)Nc1ccccc1-c1ccccc1 (configuration not stated) | 15.8%
42 | COc1cc(C2C(C(=O)Nc3ccccc3OC)=C(C)Nc3ncnn32)ccc1O (configuration not stated) | 12.1%
43 | Cc1nnc(SCC(=O)N(C(C)C)C(C)C)nc1C | -18.5%
44 | CC(=O)c1cccc(NC(=O)Nc2ccc(C)cc2)c1 | 17.7%
45 | COc1ccc(NS(=O)(=O)c2ccc(NC(=S)NC(=O)CC(C)C)cc2)cc1 | 54.8% (active)
46 | CCOc1ccc(OCC)c(-c2c(=O)n(OCc3ccc(Cl)cc3)c3ccccc3[n+]2[O-])c1 | 49.9%
47 | O=S(=O)(Nc1ccc(Oc2ncccn2)c(Cl)c1)c1ccc(F)cc1 | 99.7% (active)
48 | CCOC(=O)N1CCN(C(=O)c2n[nH]c(=O)c3ccccc23)CC1 | -4.2%
49 | CCN(CC)c1ccc(NC(=O)c2ccc(Cl)nc2)cc1 | -69.8%
50 | COCCn1c(CN2CCC(Cc3ccccc3)CC2)nc2c1c(=O)n(C)c(=O)n2C | 54.2% (active)

Row | SMILES | inhibition
51 | CCOc1cc(/C=N/n2cnnc2)c(Br)cc1O | 43.2%
52 | O=C(c1ccc2c(c1)OCO2)N1CCNc2ccccc2C1 | -40.3%
53 | Cc1ccc2nc(-c3ccccc3)cc(C(=O)O)c2c1 | 34.4%
54 | CCC(=O)N(Cc1cc2cc(OC)ccc2[nH]c1=O)c1ccccc1C | 36.4%
55 | COc1ccc2c(c1)CCc1c(C(=O)N3CCCC3)noc1-2 | -6.1%
56 | Nn1cnnc1N/N=C/c1cc([N+](=O)[O-])c(Cl)cc1Cl | 16.5%
57 | COC(=O)COc1ccc2oc(=O)cc(C)c2c1 | -9.3%
58 | CCc1ccccc1NC(=O)/C(=C/c1ccccc1)c1ccccc1 | 16.4%
59 | Cc1ccc(Nc2nc(C)cc(C)c2C(N)=O)cc1 | 6.2%
60 | Cc1ccc(CNC(=O)CCCNC(=O)c2ccc(Cl)cc2)n1C | 80.5% (active)
61 | CCCNS(=O)(=O)c1ccc2c(c1)CCCN2C(C)=O | 4.5%
62 | CCCc1nnc(NC(=O)c2cccs2)s1 | 14.9%
63 | O=C(Nc1ccc2c(c1)OCCO2)C1CCCN(c2ncccn2)C1 (configuration not stated) | -3.8%
64 | CC(C)C1N=C2c3ccccc3N=C(SCC(=O)c3ccc(O)c(O)c3)N2C1=O (configuration not stated) | 51.3% (active)
65 | O=C(CN(CC1CCCO1)C(=O)CNS(=O)(=O)c1ccccc1)NCc1ccccc1 (configuration not stated) | 2.4%
66 | COC(=O)C1=CN(C)C=C(C(=O)OC)C1c1ccc(Cl)cc1Cl | 28%
67 | COC(=O)C1C(=O)CC(C)(O)C(C(=O)OC)C1c1ccc2c(c1)OCO2 (configuration not stated) | 5.1%
68 | c1n[nH]c(NCc2ccc3c(c2)OCO3)n1 | 1%
69 | CC(C)NC(=O)C(=O)NCCN1CCN(S(=O)(=O)c2ccc(Cl)cc2)CC1 | 20.7%
70 | CSc1nnc(CNC(=O)c2ccccc2)n1-c1ccc(F)cc1 | -3.4%
71 | CCCCCn1c(SCCC(C)C)nc2c1c(=O)[nH]c(=O)n2C | 10.1%
72 | COc1ccc(NC(=O)C(NC(C)=O)C(=O)NCc2ccccc2Cl)cc1 (configuration not stated) | 37.2%
73 | COc1ccc(OC)c(-n2cc3c(=O)n(C)c(=O)n(C)c3c2)c1 | 78.8% (active)
74 | Cc1ccc(S(=O)(=O)c2c(N)n(C)c3nc4ccccc4nc23)cc1 | 14.2%
75 | COc1ccc(C2Nc3ccccc3C(=O)N2Cc2ccccc2)cc1Cn1nnc2ccccc21 (configuration not stated) | 93.5% (active)

Row | SMILES | inhibition
76 | O=C(COC(=O)c1n[nH]c2ccccc12)NCc1ccccc1 | 41.3%
77 | Cc1ccc(S(=O)(=O)c2ccc(Oc3ccccc3)cc2)cc1 | -5.1%
78 | CCOP1(=O)C=C(C(C)(C)C)OC1c1ccc(F)cc1 (configuration not stated) | -21.5%
79 | Nn1c(Cc2cccc3ccccc23)nnc1SCC(=O)N1CC(=O)Nc2ccccc21 | -64.6%
80 | CSCCC(NC(=O)COc1ccccc1)C(=O)OCC(=O)c1cc2ccccc2o1 (configuration not stated) | 43.3%
81 | CCOC(=O)CN(Cc1ccc(OC)c(OC)c1)S(=O)(=O)c1ccc(OC)cc1 | 64% (active)
82 | CCCn1c(SCC(=O)N2CCc3ccccc32)nnc1-c1ccncc1 | 45.9%
83 | CCCCCN(C(=O)NC(=O)Nc1ccccc1OC)S(C)(=O)=O | 68.3% (active)
84 | CCc1c(C)nc2ncnn2c1N1CCC(C(=O)NCc2ccc3c(c2)OCO3)CC1 | 12.9%
85 | Cc1cc(C(=O)OCC(=O)c2c(N)n(C)c(=O)n(C)c2=O)c(C)o1 | 15.9%
86 | O=C(COc1cccc(-n2cnnn2)c1)NCCC1=CCCCC1 | 79.4% (active)
87 | O=C(c1cccc2ccccc12)N1CCN(c2ccccc2F)CC1 | -14.7%
88 | CC(C)(C)C(=O)c1cnc(Nc2ccccc2)s1 | 33.1%
89 | Cc1nn(C(C)CC(=O)O)c(C)c1C (configuration not stated) | -4.1%
90 | COC(=O)/C(=C\Nc1ccccc1)NC(=O)c1ccc(Cl)cc1Cl | 33.9%
91 | Oc1ccc(/C=N/NC2=NCCCCC2)c(O)c1 | -17.7%
92 | COC(=O)c1ccc(NC(=O)Nc2ccc(C)cc2)cc1 | 34.6%
93 | CCOC(=O)N1CCN(S(=O)(=O)c2cc(Br)cc3c2N(C(=O)C2CC2)CC3)CC1 | 50.2% (active)
94 | ONC(=Nc1ccccc1)c1ccccc1Cl | 2.1%
95 | CCC(C(=O)N1CCOCC1)n1c(C(=O)OC)cc2occc21 (configuration not stated) | 12.8%
96 | O=S(=O)(c1ccccc1)N(CC(O)CN1CCCCC1)c1ccccc1 (configuration not stated) | 56% (active)
97 | COc1ccccc1Cn1c(=S)[nH]c2cc(C(=O)N3CCN(C)CC3)ccc2c1=O | -2.6%
